In article PMC7862700, “An all-to-all approach to the identification of sequence-specific readers for epigenetic DNA modifications on cytosine”:

Columns and labels:
Assay in all cases: DAPPL (digital affinity profiling via proximity ligation, sequencing); 10 mM Tris-HCl pH 7.5, 50 mM NaCl, 1 mM DTT, 4% glycerol, room temperature, 30 min; GST-TFs on glutathione beads, 16-mer random dsDNA library, 0.1% formaldehyde crosslink after washing; high values mean tight binding
Details in all cases: protein: recombinant; tags: N-terminal GST; dsDNA, one strand shown
ERG = molecular target: T1, ERG (Homo sapiens, UniProt P11308 1-479)
T1 sequence: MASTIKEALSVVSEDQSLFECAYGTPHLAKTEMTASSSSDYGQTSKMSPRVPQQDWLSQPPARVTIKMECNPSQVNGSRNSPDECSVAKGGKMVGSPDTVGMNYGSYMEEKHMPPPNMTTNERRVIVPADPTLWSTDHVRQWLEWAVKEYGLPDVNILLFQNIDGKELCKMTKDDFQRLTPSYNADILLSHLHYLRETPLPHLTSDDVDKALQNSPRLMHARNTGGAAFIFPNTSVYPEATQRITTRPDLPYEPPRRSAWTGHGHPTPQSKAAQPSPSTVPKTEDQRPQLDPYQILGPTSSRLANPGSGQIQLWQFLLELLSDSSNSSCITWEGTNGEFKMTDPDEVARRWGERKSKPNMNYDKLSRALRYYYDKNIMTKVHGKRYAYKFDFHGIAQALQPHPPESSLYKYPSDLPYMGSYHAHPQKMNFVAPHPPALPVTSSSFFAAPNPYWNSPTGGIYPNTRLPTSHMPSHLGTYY
Outline: (§1)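 Beads coated with glutathione captured GST-fused human transcription factors that had been expressed in yeast, and the factors were then given DNA barcodes and pooled with a tag-only sample. The pools were incubated with 200 nmole of a random double-stranded 16-mer DNA library in Tris/NaCl/DTT/glycerol buffer for 30 min at room temperature, washed, crosslinked with 0.1% formaldehyde and proximity-ligated with BsaI/T4 ligase at 37 °C for 1 h. PCR amplification and Illumina NextSeq500 sequencing came last. Binding signal is each hexamer's read frequency for a factor divided by its frequency for the tag-only sample.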

ELF1 = ELF1 (Homo sapiens, UniProt P32519 1-619)
Outline: as §1

EHF = molecular target: T2, EHF (Homo sapiens, UniProt Q9NZC4 1-300)
T2 sequence: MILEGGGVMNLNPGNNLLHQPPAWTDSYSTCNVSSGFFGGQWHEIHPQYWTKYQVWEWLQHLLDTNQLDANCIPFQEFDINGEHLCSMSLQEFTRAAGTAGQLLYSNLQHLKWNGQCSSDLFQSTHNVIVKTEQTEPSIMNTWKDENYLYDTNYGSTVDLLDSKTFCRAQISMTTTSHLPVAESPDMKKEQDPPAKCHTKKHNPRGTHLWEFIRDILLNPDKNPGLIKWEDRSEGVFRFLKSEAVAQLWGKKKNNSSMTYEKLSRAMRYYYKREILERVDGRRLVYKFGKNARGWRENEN
Outline: as §1

ETV5 = ETV5 (Homo sapiens, UniProt P41161 1-510)
Outline: as §1

ELF3 = molecular target: T3, ELF3 (Homo sapiens, UniProt P78545 1-371)
T3 sequence: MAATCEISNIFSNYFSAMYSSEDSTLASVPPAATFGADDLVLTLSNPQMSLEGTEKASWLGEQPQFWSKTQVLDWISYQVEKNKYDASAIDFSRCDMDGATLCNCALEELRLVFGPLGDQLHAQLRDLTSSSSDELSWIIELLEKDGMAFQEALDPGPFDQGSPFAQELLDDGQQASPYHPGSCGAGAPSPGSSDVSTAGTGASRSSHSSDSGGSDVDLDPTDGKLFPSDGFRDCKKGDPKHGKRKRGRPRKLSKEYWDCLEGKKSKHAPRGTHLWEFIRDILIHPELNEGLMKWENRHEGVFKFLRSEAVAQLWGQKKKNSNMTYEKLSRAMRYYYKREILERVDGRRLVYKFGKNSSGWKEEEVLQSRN
Outline: as §1

ETV1 = ETV1 (Homo sapiens, UniProt P50549 1-477)
Outline: as §1

ETV7 = molecular target: T4, ETV7 (Homo sapiens, UniProt Q9Y603 1-341)
T4 sequence: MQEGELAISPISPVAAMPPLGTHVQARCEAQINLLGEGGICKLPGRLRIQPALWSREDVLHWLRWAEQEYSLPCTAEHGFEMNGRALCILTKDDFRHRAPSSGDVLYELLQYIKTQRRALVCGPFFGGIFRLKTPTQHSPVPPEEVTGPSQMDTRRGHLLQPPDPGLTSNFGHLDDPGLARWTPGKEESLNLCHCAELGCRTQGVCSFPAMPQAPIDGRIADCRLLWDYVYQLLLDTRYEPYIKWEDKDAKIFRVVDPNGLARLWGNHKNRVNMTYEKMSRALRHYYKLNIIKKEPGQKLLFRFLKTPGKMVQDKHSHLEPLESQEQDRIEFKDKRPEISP
Outline: as §1

ETV3 = molecular target: T5, ETV3 (Homo sapiens, UniProt P41162-2 1-143)
T5 sequence: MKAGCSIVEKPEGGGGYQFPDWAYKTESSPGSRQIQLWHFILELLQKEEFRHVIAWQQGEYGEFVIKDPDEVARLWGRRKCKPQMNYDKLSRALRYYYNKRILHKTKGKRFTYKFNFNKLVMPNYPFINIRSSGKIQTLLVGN
Outline: as §1

ETV6 = ETV6 (Homo sapiens, UniProt P41212 1-452)
Outline: as §1

ELK1 = molecular target: T6, ELK1 (Homo sapiens, UniProt P19419 1-428)
T6 sequence: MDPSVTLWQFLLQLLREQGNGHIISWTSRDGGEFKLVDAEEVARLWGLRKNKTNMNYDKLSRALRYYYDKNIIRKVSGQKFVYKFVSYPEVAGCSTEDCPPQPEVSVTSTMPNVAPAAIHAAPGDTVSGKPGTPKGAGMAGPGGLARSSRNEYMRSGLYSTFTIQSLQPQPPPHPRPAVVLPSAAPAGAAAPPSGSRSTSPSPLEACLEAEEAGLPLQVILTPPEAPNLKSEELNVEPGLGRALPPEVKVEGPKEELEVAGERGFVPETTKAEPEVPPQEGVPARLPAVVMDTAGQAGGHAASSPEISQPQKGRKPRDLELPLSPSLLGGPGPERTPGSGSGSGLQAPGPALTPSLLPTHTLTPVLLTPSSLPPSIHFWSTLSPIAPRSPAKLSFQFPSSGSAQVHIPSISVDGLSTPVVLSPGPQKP
Outline: as §1

GABPA = molecular target: T7, GABPA (Homo sapiens, UniProt Q06546 1-454)
T7 sequence: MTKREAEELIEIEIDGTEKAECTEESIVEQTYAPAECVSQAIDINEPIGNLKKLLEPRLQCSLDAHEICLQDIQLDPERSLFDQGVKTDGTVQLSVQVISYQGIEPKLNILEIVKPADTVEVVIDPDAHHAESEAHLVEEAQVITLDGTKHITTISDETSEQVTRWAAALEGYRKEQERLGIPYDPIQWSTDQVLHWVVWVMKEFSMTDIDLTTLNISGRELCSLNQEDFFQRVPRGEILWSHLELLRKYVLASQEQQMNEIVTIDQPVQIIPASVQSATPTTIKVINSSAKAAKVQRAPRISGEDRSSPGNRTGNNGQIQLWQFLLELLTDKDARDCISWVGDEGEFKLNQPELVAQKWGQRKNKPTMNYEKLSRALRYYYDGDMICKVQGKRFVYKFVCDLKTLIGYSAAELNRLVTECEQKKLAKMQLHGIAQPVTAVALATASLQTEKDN
Outline: as §1

SPIB = SPIB (Homo sapiens, UniProt Q01892 1-262)
Outline: as §1

ELK3 = molecular target: T8, ELK3 (Homo sapiens, UniProt P41970 1-407)
T8 sequence: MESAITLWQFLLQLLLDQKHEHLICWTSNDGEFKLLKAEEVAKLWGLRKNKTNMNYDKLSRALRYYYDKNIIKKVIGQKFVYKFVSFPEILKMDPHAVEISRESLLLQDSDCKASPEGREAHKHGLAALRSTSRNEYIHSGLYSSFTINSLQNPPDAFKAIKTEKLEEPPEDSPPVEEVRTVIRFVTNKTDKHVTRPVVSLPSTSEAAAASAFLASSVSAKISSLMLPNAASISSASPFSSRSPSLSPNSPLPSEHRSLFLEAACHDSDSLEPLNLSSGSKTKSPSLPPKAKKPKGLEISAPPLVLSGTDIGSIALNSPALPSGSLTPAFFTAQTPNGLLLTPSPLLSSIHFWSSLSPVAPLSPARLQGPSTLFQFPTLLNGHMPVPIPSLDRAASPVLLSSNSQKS
Outline: as §1

SPIC = molecular target: T9, SPIC (Homo sapiens, UniProt Q8N5J4 1-248)
T9 sequence: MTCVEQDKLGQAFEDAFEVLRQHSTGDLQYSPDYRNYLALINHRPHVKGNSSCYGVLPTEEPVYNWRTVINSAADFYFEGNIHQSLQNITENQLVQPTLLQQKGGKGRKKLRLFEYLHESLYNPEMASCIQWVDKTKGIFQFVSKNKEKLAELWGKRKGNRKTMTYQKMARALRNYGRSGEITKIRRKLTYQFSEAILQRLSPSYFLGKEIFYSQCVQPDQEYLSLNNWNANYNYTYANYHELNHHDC
Outline: as §1

ERF = molecular target: T10, ERF (Homo sapiens, UniProt P50548 1-548)
T10 sequence: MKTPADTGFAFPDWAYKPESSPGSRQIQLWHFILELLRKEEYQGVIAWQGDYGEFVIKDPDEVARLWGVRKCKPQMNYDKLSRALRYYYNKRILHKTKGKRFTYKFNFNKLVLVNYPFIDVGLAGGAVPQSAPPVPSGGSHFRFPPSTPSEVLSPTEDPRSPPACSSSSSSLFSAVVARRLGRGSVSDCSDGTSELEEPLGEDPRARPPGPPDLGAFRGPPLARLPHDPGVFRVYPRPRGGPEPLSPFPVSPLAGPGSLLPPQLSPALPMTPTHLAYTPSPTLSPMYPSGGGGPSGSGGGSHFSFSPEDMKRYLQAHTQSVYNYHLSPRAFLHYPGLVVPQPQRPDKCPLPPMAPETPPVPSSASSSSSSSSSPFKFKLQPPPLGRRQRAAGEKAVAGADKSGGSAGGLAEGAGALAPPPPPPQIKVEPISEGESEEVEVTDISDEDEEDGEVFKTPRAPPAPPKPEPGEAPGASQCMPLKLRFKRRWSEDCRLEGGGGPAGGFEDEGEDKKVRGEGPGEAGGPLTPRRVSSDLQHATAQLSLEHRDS
Outline: as §1

ETV3L = molecular target: T11, ETV3L (Homo sapiens, UniProt Q6ZN32 1-361)
T11 sequence: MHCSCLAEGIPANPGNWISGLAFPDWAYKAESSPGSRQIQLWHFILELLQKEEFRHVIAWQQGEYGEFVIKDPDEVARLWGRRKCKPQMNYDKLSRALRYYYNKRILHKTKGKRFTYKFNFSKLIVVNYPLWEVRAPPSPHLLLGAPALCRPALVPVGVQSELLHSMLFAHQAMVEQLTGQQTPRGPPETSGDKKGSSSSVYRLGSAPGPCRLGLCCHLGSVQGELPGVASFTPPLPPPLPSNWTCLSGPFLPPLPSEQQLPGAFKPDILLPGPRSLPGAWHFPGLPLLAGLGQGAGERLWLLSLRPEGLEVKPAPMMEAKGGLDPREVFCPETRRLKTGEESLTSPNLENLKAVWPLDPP
Outline: as §1

ETS2 = molecular target: T12, ETS2 (Homo sapiens, UniProt P15036 1-469)
T12 sequence: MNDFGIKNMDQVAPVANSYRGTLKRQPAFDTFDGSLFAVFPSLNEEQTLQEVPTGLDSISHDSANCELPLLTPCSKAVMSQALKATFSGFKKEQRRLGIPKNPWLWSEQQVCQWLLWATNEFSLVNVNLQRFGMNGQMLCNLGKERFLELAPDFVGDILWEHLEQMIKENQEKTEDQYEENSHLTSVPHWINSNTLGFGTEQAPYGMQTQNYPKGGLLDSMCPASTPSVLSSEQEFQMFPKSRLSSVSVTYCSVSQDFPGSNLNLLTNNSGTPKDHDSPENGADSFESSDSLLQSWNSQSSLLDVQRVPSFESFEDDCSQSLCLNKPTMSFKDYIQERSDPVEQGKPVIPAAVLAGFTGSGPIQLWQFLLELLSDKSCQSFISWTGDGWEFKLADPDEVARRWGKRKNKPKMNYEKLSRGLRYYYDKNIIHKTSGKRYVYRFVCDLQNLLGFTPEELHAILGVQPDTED
Outline: as §1

SPDEF = molecular target: T13, SPDEF (Homo sapiens, UniProt O95238 1-335)
T13 sequence: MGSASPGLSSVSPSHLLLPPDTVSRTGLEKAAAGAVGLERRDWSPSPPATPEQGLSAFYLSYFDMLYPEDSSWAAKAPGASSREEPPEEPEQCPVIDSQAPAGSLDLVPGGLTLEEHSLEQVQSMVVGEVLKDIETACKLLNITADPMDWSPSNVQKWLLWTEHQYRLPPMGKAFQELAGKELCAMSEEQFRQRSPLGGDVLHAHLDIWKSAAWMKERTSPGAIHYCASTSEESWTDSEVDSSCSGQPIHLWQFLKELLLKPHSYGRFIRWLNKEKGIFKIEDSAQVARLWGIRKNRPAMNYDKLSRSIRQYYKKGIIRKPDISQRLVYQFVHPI
Outline: as §1

Chain of ETV1 (P50549 whole entry): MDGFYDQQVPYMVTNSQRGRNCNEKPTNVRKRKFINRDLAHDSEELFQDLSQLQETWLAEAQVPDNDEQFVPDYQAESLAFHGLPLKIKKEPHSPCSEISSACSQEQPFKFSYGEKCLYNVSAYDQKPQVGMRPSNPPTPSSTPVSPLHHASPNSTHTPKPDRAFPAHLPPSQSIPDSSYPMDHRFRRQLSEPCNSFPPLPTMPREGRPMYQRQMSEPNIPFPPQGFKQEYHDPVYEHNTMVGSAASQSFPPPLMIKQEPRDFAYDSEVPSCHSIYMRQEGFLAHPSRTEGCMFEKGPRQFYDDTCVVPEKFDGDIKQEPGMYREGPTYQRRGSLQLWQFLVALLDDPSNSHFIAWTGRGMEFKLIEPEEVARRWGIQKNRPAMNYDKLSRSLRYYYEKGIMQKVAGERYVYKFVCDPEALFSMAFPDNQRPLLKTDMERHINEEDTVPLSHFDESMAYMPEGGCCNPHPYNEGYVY
Chain of ETV5 (P41161 whole entry): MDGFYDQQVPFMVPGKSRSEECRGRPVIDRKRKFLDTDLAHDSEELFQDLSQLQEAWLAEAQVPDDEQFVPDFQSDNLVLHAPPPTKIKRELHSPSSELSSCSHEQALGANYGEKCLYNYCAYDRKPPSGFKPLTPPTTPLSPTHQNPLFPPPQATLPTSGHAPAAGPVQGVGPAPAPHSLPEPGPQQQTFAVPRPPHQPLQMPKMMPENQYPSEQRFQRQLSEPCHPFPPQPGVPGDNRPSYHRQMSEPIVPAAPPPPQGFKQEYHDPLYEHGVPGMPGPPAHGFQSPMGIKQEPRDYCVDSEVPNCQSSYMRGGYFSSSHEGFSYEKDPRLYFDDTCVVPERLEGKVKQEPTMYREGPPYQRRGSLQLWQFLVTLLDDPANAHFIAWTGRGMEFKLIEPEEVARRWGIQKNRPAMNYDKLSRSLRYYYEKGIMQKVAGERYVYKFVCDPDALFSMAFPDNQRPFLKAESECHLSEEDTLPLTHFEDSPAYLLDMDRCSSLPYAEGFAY
Chain of ETV6 (P41212 whole entry): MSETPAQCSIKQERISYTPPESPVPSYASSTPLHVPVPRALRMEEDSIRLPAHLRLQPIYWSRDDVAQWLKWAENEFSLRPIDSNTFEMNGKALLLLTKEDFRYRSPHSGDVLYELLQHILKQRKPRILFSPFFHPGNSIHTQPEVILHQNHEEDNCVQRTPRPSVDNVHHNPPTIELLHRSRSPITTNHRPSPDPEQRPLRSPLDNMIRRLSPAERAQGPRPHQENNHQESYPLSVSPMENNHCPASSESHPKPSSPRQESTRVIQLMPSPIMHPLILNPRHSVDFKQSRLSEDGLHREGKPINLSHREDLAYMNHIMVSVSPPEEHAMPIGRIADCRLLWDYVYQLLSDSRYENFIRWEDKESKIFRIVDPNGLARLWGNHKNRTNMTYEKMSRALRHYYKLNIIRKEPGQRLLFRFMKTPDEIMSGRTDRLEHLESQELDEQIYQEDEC
Chain of ELF1 (P32519 whole entry): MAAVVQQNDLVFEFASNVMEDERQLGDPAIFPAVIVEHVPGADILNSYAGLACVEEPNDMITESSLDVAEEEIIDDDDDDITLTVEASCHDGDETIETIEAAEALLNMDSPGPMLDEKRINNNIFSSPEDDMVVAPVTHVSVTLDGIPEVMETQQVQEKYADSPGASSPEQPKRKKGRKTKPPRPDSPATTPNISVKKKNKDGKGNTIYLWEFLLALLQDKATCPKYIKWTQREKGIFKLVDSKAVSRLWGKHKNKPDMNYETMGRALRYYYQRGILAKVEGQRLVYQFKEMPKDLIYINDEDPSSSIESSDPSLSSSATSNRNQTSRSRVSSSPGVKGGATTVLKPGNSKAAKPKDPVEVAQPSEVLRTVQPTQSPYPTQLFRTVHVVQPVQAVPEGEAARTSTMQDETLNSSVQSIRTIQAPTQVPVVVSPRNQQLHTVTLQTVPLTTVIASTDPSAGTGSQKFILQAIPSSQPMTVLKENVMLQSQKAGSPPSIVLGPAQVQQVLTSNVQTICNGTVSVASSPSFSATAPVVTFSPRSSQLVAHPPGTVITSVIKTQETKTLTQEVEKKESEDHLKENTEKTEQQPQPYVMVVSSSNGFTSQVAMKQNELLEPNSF
Chain of SPIB (Q01892 whole entry): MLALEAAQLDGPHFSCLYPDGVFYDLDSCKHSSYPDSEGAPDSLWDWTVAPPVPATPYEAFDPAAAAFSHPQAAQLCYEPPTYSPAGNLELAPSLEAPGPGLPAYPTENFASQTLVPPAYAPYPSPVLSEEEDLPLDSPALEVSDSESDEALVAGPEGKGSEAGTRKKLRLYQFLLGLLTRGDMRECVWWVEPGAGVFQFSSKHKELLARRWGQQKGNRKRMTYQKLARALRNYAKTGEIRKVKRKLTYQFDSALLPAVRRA

Sequence | binding signal (ERG) | binding signal (ELF1) | binding signal (EHF) | binding signal (ETV5) | binding signal (ELF3) | binding signal (ETV1) | binding signal (ETV7) | binding signal (ETV3) | binding signal (ETV6) | binding signal (ELK1) | binding signal (GABPA) | binding signal (SPIB) | binding signal (ELK3) | binding signal (SPIC) | binding signal (ERF) | binding signal (ETV3L) | binding signal (ETS2) | binding signal (SPDEF)
GAAACC | 1.05 fold enrichment (6-mer frequency, TF over GST control) | 1.04 fold enrichment (6-mer frequency, TF over GST control) | 1.04 fold enrichment (6-mer frequency, TF over GST control) | 1.05 fold enrichment (6-mer frequency, TF over GST control) | 1.03 fold enrichment (6-mer frequency, TF over GST control) | 1.02 fold enrichment (6-mer frequency, TF over GST control) | 1.04 fold enrichment (6-mer frequency, TF over GST control) | 1.02 fold enrichment (6-mer frequency, TF over GST control) | 1.08 fold enrichment (6-mer frequency, TF over GST control) |  |  |  |  |  |  |  |  | 
AACGCA | 1.13 fold enrichment (6-mer frequency, TF over GST control) | 1.06 fold enrichment (6-mer frequency, TF over GST control) | 1.04 fold enrichment (6-mer frequency, TF over GST control) | 1.09 fold enrichment (6-mer frequency, TF over GST control) | 1.03 fold enrichment (6-mer frequency, TF over GST control) | 1.09 fold enrichment (6-mer frequency, TF over GST control) |  | 1.03 fold enrichment (6-mer frequency, TF over GST control) | 1.06 fold enrichment (6-mer frequency, TF over GST control) | 1.03 fold enrichment (6-mer frequency, TF over GST control) | 1.06 fold enrichment (6-mer frequency, TF over GST control) | 1.04 fold enrichment (6-mer frequency, TF over GST control) | 1.06 fold enrichment (6-mer frequency, TF over GST control) | 1.02 fold enrichment (6-mer frequency, TF over GST control) | 1.16 fold enrichment (6-mer frequency, TF over GST control) | 1.03 fold enrichment (6-mer frequency, TF over GST control) | 1.1 fold enrichment (6-mer frequency, TF over GST control) | 1.05 fold enrichment (6-mer frequency, TF over GST control)
